# Measurements taken from ChEMBL document CHEMBL1961873, “Compounds: GSK PKIS; Assays: Nanosyn kinase panel” (2012).
# Columns and labels:
# [1] = molecular target: Calcium/calmodulin-dependent protein kinase type II subunit alpha (Homo sapiens) (UniProt Q9UQM7); details: at 1 µM;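 also: reported value is a mean percent inhibition of CAMK2A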
# [2] = molecular target: Calcium/calmodulin-dependent protein kinase type II subunit delta (Homo sapiens) (UniProt Q13557); details: at 0.1 µM
# [3] = molecular target: Calcium/calmodulin-dependent protein kinase type II subunit delta (Homo sapiens) (UniProt Q13557); details: at 1 µM
# [4] = molecular target: T1, Calcium/calmodulin-dependent protein kinase type IV (Homo sapiens) (UniProt Q16566); details: at 0.1 µM
# T1 sequence (whole entry): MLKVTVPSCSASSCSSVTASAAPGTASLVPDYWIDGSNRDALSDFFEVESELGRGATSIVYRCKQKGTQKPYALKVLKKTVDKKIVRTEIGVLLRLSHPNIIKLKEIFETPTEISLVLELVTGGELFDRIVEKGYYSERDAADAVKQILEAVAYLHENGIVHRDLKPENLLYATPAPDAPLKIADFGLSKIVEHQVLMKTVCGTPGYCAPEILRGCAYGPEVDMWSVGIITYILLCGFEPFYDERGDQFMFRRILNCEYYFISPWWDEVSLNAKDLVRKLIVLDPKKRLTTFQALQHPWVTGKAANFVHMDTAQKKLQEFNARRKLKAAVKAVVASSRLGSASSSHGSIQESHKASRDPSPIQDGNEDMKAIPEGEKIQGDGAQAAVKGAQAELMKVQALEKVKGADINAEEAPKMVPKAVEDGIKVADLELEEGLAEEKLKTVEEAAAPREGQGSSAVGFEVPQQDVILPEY
# [5] = molecular target: T1, Calcium/calmodulin-dependent protein kinase type IV (Homo sapiens); details: at 1 µM
# [6] = molecular target: T2, Serine/threonine-protein kinase Chk1 (Homo sapiens) (UniProt O14757); details: at 0.1 µM
# T2 sequence (whole entry): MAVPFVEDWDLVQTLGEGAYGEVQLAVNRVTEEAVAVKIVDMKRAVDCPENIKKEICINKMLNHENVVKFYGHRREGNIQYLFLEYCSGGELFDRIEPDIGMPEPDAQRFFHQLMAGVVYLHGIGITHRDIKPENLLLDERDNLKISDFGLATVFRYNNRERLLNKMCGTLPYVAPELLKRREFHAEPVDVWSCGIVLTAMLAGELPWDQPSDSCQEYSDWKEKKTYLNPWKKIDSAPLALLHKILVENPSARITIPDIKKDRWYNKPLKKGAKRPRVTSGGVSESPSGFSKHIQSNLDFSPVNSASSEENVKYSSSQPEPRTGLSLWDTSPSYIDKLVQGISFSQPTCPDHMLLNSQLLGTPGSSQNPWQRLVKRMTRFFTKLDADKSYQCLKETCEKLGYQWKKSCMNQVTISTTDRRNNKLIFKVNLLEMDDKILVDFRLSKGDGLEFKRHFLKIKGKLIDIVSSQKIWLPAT
# [7] = molecular target: T2, Serine/threonine-protein kinase Chk1 (Homo sapiens); details: at 1 µM
# [8] = molecular target: Serine/threonine-protein kinase Chk2 (Homo sapiens) (UniProt O96017); details: at 0.1 µM
# [9] = molecular target: Serine/threonine-protein kinase Chk2 (Homo sapiens) (UniProt O96017); details: at 1 µM
# [10] = molecular target: Death-associated protein kinase 1 (Homo sapiens) (UniProt P53355); details: at 0.1 µM
# [11] = molecular target: Death-associated protein kinase 1 (Homo sapiens) (UniProt P53355); details: at 1 µM
# [12] = molecular target: T3, Serine/threonine-protein kinase DCLK2 (Homo sapiens) (UniProt Q8N568); details: at 0.1 µM
# T3 sequence (whole entry): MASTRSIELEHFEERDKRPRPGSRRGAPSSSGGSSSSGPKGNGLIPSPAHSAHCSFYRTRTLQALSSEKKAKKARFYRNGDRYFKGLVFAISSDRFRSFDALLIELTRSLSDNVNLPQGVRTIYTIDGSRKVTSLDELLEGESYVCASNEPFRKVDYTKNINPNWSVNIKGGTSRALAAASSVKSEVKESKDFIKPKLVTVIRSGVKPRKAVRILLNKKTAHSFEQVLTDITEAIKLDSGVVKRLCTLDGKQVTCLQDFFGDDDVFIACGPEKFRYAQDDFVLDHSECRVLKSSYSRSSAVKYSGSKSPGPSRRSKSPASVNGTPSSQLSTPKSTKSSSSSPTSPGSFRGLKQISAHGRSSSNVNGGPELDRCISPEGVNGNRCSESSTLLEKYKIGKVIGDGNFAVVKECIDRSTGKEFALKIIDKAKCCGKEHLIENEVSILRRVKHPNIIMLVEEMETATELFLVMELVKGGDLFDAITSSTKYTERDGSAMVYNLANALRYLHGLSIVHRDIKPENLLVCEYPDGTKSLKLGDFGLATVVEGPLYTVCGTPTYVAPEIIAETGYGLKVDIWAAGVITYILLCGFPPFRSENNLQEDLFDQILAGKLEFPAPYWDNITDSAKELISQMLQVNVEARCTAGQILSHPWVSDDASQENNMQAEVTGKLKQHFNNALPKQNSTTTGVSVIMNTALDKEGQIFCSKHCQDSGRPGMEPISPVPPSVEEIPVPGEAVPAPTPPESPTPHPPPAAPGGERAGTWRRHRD
# [13] = molecular target: T3, Serine/threonine-protein kinase DCLK2 (Homo sapiens); details: at 1 µM
# [14] = molecular target: MAP kinase-activated protein kinase 2 (Homo sapiens) (UniProt P49137); details: at 0.1 µM
# [15] = molecular target: MAP kinase-activated protein kinase 2 (Homo sapiens) (UniProt P49137); details: at 1 µM
# [16] = molecular target: MAP kinase-activated protein kinase 3 (Homo sapiens) (UniProt Q16644); details: at 0.1 µM
# [17] = molecular target: MAP kinase-activated protein kinase 3 (Homo sapiens) (UniProt Q16644); details: at 1 µM
# [18] = molecular target: Serine/threonine-protein kinase MARK1 (Homo sapiens) (UniProt Q9P0L2); details: at 0.1 µM
# [19] = molecular target: Serine/threonine-protein kinase MARK1 (Homo sapiens) (UniProt Q9P0L2); details: at 1 µM
# [20] = molecular target: MAP/microtubule affinity-regulating kinase 3 (Homo sapiens) (UniProt P27448); details: at 0.1 µM;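 also: mean percent inhibition of MARK3 kinase activity, measured within the GSK PKIS screening panel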
# MAP/microtubule affinity-regulating kinase 3 (Homo sapiens), sequence (P27448 whole entry, looked up): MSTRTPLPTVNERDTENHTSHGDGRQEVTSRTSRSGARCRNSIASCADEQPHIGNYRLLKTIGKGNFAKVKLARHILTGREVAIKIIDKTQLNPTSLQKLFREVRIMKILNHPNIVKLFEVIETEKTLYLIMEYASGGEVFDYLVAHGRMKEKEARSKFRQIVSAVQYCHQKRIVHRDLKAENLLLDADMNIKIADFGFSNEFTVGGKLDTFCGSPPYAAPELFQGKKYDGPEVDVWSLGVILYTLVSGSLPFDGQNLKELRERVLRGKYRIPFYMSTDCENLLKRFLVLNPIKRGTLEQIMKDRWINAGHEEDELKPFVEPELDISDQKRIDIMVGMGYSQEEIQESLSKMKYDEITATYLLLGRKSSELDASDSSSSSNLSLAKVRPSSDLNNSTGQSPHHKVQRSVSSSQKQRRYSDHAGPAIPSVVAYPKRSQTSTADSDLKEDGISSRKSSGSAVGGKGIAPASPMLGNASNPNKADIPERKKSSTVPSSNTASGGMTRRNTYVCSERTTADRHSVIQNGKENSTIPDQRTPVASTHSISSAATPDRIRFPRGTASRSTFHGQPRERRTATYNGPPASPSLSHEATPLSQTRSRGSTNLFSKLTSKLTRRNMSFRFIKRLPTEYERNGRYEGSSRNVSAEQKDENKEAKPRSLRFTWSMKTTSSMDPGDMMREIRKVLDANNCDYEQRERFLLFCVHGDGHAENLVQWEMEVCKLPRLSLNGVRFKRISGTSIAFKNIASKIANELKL
# Serine/threonine-protein kinase Chk2 (Homo sapiens), sequence (O96017 whole entry): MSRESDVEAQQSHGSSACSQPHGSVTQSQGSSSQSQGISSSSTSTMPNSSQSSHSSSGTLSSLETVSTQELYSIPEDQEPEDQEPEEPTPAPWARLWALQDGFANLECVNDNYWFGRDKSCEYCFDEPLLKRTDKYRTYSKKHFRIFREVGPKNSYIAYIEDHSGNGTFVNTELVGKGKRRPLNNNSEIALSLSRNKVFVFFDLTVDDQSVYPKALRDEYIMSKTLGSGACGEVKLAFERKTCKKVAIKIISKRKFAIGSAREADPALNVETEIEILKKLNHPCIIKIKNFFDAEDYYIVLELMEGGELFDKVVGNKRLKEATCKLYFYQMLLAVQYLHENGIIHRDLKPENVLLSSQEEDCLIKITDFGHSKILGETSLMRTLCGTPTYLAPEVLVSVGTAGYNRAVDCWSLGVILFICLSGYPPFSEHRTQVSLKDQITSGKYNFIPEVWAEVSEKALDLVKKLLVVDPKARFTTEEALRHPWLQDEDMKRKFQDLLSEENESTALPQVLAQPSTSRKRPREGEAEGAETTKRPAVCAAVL
# MAP kinase-activated protein kinase 3 (Homo sapiens), sequence (Q16644 whole entry, looked up): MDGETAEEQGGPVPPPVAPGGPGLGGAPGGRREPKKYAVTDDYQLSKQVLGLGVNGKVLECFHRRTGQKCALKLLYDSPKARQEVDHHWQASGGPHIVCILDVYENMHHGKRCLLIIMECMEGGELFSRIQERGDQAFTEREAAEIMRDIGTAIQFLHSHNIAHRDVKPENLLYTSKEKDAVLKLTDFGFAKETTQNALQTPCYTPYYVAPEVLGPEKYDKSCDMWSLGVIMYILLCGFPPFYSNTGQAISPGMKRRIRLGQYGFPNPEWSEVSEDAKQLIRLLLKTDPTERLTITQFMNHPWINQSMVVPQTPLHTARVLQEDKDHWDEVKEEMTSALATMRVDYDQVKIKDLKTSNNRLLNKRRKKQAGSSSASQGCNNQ
# MAP kinase-activated protein kinase 2 (Homo sapiens), sequence (P49137 whole entry, looked up): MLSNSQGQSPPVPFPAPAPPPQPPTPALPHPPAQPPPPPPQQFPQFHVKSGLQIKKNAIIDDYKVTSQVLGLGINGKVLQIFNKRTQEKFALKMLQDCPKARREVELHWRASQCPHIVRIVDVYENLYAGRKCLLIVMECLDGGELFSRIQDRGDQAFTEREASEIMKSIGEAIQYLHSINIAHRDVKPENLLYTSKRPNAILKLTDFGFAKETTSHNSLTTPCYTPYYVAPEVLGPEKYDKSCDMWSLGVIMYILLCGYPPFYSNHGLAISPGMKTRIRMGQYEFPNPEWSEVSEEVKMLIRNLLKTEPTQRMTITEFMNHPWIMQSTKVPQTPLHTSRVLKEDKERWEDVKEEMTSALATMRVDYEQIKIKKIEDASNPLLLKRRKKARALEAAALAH
# Death-associated protein kinase 1 (Homo sapiens), sequence (P53355 whole entry, looked up): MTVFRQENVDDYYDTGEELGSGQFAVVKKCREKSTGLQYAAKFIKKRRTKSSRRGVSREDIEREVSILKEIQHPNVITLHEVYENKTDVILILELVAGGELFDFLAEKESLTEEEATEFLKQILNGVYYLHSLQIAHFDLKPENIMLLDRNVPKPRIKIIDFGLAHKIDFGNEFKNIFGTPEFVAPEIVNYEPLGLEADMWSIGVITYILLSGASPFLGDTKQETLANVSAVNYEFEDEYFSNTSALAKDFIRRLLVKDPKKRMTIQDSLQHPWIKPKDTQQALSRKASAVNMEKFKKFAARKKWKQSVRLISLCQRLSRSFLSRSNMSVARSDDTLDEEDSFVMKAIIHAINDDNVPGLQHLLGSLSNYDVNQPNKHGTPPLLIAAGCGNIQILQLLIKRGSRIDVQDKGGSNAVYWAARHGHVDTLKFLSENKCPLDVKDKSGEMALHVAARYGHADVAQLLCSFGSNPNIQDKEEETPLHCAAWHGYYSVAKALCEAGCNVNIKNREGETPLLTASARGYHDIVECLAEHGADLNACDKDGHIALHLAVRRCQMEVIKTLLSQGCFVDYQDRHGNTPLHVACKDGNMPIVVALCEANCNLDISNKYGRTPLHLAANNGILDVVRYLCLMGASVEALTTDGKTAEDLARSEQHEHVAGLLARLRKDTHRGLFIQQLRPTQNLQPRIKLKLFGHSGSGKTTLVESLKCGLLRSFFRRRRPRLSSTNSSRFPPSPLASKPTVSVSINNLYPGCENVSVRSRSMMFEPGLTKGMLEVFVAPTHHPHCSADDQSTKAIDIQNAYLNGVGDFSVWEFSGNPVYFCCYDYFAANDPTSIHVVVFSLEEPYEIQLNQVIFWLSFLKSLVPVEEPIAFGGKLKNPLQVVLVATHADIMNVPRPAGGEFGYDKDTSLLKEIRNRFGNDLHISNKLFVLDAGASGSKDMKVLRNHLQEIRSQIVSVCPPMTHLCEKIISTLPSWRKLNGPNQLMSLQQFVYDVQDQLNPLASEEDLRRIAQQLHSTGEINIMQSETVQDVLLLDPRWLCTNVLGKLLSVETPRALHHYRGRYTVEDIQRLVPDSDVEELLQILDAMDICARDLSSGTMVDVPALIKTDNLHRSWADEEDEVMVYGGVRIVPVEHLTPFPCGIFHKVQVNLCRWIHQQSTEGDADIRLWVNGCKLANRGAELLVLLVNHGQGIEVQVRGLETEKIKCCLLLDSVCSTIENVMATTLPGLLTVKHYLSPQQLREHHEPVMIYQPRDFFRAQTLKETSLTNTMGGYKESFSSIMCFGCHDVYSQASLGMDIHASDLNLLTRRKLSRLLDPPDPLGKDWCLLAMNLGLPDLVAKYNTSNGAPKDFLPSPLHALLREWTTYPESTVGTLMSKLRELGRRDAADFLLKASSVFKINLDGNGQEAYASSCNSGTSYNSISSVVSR
# Calcium/calmodulin-dependent protein kinase type II subunit delta (Homo sapiens), sequence (Q13557 whole entry): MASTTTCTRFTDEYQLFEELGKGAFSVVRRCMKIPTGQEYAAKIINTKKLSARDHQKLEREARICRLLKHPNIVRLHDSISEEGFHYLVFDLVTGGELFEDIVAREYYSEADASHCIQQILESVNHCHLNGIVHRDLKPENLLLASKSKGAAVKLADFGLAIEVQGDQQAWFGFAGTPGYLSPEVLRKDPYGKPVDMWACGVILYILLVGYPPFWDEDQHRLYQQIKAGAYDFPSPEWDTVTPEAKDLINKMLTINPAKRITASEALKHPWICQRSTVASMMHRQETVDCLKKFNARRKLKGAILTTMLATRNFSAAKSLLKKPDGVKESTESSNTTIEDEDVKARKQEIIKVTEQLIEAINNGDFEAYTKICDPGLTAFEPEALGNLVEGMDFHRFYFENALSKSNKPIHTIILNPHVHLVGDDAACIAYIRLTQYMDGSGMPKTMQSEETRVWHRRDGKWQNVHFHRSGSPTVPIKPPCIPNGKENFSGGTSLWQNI
# Calcium/calmodulin-dependent protein kinase type II subunit alpha (Homo sapiens), sequence (Q9UQM7 whole entry): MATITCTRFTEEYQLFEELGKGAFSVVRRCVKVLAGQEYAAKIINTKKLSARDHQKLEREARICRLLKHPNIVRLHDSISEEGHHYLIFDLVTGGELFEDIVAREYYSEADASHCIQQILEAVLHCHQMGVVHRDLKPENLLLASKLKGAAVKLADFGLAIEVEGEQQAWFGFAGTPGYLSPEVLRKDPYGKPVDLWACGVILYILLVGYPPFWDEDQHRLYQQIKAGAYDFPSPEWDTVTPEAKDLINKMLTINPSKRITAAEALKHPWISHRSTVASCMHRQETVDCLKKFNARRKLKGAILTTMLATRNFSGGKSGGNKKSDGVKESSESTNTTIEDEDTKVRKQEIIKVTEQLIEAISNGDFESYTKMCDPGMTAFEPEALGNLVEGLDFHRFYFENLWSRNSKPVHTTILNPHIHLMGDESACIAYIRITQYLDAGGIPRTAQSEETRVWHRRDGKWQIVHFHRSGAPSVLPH
SMILES,inhibition [1],inhibition [2],inhibition [3],inhibition [4],inhibition [5],inhibition [6],inhibition [7],inhibition [8],inhibition [9],inhibition [10],inhibition [11],inhibition [12],inhibition [13],inhibition [14],inhibition [15],inhibition [16],inhibition [17],inhibition [18],inhibition [19],inhibition [20]
NS(=O)(=O)c1ccc(N/N=C2\C(=O)Nc3ccc4ncccc4c32)cc1,7.93%,4.26%,18.3%,1.9%,2.53%,7.46%,41.1%,5%,26.3%,10.9%,63%,-1.4%,7.76%,0.89%,1.9%,2.79%,3.84%,12.8%,52.9%,8.25%
CN(C)CCOc1ccc(-c2nc(-c3ccncc3)c(-c3ccc4c(c3)CC/C4=N\O)[nH]2)cc1,2.29%,1.28%,1.23%,0.04%,-0.88%,2.48%,5.39%,1.94%,4.06%,3.99%,5.09%,0.7%,1.55%,1.68%,2.27%,2.57%,4.19%,2.54%,3.97%,2.63%
Fc1ccc(-c2nn3ncccc3c2-c2ccnc(Nc3ccc4c(c3)OCCO4)n2)cc1,4.05%,3.8%,5.51%,0.98%,1.52%,1.26%,-1.02%,3.9%,5.77%,0.23%,2.12%,1.43%,-0.42%,1.56%,1.39%,34.4%,37.8%,1.97%,3.47%,4.24%
Fc1cccc(COc2ccc(Nc3ncnc4sc(-c5ccco5)cc34)cc2Cl)c1,-2.48%,3.02%,1.67%,-1.87%,-2.46%,10.1%,12.5%,7.63%,8.84%,13.2%,11.1%,-1.11%,4.98%,5.73%,4.4%,9.64%,11%,2.72%,5.69%,3.1%
COC(=O)Nc1nc2ccc(Oc3ccc(NC(=O)Nc4cccc(Cl)c4)cc3)cc2[nH]1,-1.94%,1.3%,0.37%,0.3%,-1.27%,-1.18%,-8.11%,0.39%,0.53%,0.42%,-0.2%,-0.66%,0.75%,-0.07%,-0.56%,3.71%,4.53%,0.33%,2.88%,0.27%
CC(C)COC(=O)c1ccc2c(c1)/C(=C/Nc1ccc(S(N)(=O)=O)cc1)C(=O)N2,17.5%,4.43%,36.7%,1.85%,3.51%,0.91%,18.1%,-0.46%,13.5%,-2.01%,3.08%,-2.21%,10.2%,-0.97%,-1.28%,-2.74%,-2.61%,42.7%,87.1%,33.3%
CCOc1ccc2c(-c3ccnc(Nc4cccc(C(F)(F)F)c4)n3)cnn2n1,-2.29%,2.41%,0.44%,1.94%,-1%,3.49%,3.51%,1.55%,1.92%,3.1%,1.54%,1.21%,3.6%,0.79%,-0.24%,2.73%,1.86%,2.43%,3.98%,1.6%
COc1cc2ncn(-c3cc(OCc4ccccc4C(F)(F)F)c(C(=O)N(C)C)s3)c2cc1OC,-0.49%,-1.72%,1.17%,0.72%,3.28%,-1.48%,1.32%,-0.7%,-0.07%,-0.75%,-1.63%,-2.64%,3.14%,-0.07%,-0.4%,-1.65%,0.87%,0.44%,1.45%,0.15%
COc1ccc(-c2oc3ncnc(N)c3c2-c2ccc(NC(=O)Nc3cc(C(F)(F)F)ccc3F)cc2)cc1,16.9%,6.01%,21.5%,0.6%,13.4%,8.35%,6.88%,2.06%,3.88%,5.33%,4.78%,1.65%,6.21%,2.26%,2.83%,4.08%,16.3%,3.02%,6.8%,0.75%
[O-][S+]1CCN(Cc2ccc(-c3ccc4ncnc(Nc5ccc(OCc6cccc(F)c6)c(Cl)c5)c4c3)o2)CC1,0.16%,2.62%,3.95%,0.28%,2.28%,7.38%,10.6%,1.91%,3.16%,6.57%,6.25%,0.51%,2.24%,1.68%,1.59%,7.01%,7.37%,4.1%,3.65%,3.31%
CS(=O)(=O)CCNCc1ccc(-c2ccc3ncnc(Nc4ccc(OCc5ccccc5)c(C(F)(F)F)c4)c3c2)o1,-1.78%,1.83%,1.77%,-0.46%,-1.2%,8.46%,10.8%,7.47%,7.84%,12.8%,10.9%,7.37%,2.23%,4.99%,3.73%,8.97%,10.7%,2.72%,4.11%,3.87%
